Test results: PubChem BioAssay AID588855 (National Center for Advancing Translational Sciences (NCATS), 2011)
Among all 410,000 compounds or so, about 5,000 (1.2%) were called active. Inconclusive results (about 13%) are left out. This excerpt belongs to a sample that is enriched for actives. Values without a mark were called inactive. Calls come from the whole dose curve; as a rule, active = well fitted inhibition curve with a large enough effect; inconclusive = small, poorly fitted or top-dose-only effect; inactive = no such curve, though single readings can be large or run the other way.

Assay: qHTS for Inhibitors of TGF-b; note: nearly all actives have a fitted effect of over 65% in size
Conditions: HepG2 CAGA-GFP TGF-b/SMAD3 reporter, GFP fluorescence, 18 h, TGF-beta stimulated, 500 pg/mL final; series mostly up to 46.1 µM; activity, negative = inhibition: at the top concentration
Procedure, shortened: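 First, reporter cells (HEPG2 CAGA-GFP) rested 2 h at 37 degrees C. Next, compounds were pinned in and TGF-beta added to 500 pg/mL final. After 18 h, GFP was imaged per cell and summed per well.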
% is set by controls: 0 for no effect and ±100 for the full control effect; potency is the fitted concentration of half-maximal effect.

Structure (SMILES) | Potency | activity, negative = inhibition [%]
Cc1ccc2nc(-c3ccc(O)cc3)c(Nc3ccc4c(c3)OCO4)n2c1 |  | -25.9
Cc1ccc(C)c(Cn2c(CCCNC(=O)C3CCCCC3)nc3ccccc32)c1 |  | -5.37
CCc1ccc(NC(=O)CCS(=O)(=O)c2cc3c(cc2Cl)NC(=O)CO3)cc1 |  | 5.48
COc1ccc(CNc2nc(-c3ccccc3)nn2C(=O)c2ccccc2OC)cc1 |  | 6.76
Cc1ccc(Cl)cc1NC(=O)NC1COc2ccccc2C1 (stereo not drawn) |  | 64.3
CC(=O)Nc1cc(C(=O)NCc2ccc(F)cc2Cl)ccc1Sc1ccc(Cl)cc1 |  | 0
COc1ccc(NC(=O)Cn2c(=O)n(CCC(C)C)c(=O)c3cccnc32)cc1Cl |  | -6.53
CC(=O)c1cccc(-c2cnc3c(NC=O)cc(-c4ccc(N(C)C)cc4)cn23)c1 | 4.47 µM (active) | 
Cc1ccc(N2CCN(S(=O)(=O)c3ccc(F)cc3)CC2)c(C)c1 |  | -8.07
COc1ccc(CN2C(=O)C(CC(=O)NCc3cccc4ccccc34)CC(C(=O)N3CCOCC3)=C2C)cc1 (stereo not drawn) |  | 20.9
COC(=O)COc1cccc2c(=O)n(CC(=O)NCc3ccccc3)ccc12 | 8.91 µM (active) | 
CCOC(=O)c1c(S(=O)(=O)NCC(=O)Nc2ccc(C)cc2)c(C)n(C)c1C |  | 0.889
CN(Cc1ccccc1)C(=O)CCS(=O)(=O)c1cc(Br)cc2c1N(C(=O)C1CC1)CC2 |  | 0
CCCCN(CC)C(=O)c1c[nH]c2ccc(S(=O)(=O)Nc3cccc(OC)c3)cc2c1=O |  | 2.08
O=C(Cc1coc2ccc3ccccc3c12)NCc1cccs1 |  | -13
OC(Cc1ccc2ccccc2n1)c1ccc(Cl)c(Cl)c1 (stereo not drawn) |  | 8.76
O=C(Nc1ccc(C2CC2(Cl)Cl)cc1)c1cccc([N+](=O)[O-])c1 (stereo not drawn) | 15.8 µM (active) | 
CCOC(=O)CN1CCC(c2ccccc2)CC1 |  | -5.44
CCN(C(=O)COc1ccc(C(=O)c2ccccc2)cc1)c1ccccc1 |  | -18
CCOc1ccc(C(NC(=O)c2cc(OC)c(OC)c(OC)c2)c2cc(Cl)c3cccnc3c2O)cc1 (stereo not drawn) |  | -19.5
O=C(Nc1cccc(F)c1)NC1CCCCCCC1 |  | 0
COc1cccc(CNC(=O)CCC(=O)N2CC3CCCN3c3ccccc32)c1 (stereo not drawn) |  | 1.62
Cc1nc2c(OCC(=O)C(C)(C)C)cccn2c1N(C)Cc1cccs1 |  | -8.85
COc1ccc2[nH]c3c(c2c1)CCN1C(=O)C(CC(=O)NCCCN(C)C)C[C@H](C(=O)N2CCOCC2)[C@@]31CCC1CCCC1 (stereo partly drawn) |  | 3.02

Structure (SMILES) | Potency | activity, negative = inhibition [%]
CCN(C(=O)CN1C(=O)/C(=C/c2ccc(F)cc2)SC1=S)C1CCS(=O)(=O)C1 (stereo not drawn) |  | -28.5
CCOc1ccc(CCN2C(=S)N([C@@H](CC(C)C)CN3CCC[C@@H]3CN3C(=S)NC[C@@H]3Cc3ccc(O)cc3)C[C@@H]2CC(C)C)cc1 | 10 µM (active) | 
COc1ccc(CN2CCCC(N3CCc4ccccc4C3)C2)c(O)c1 (stereo not drawn) |  | -14.6
Cc1ccc(-c2cn3c(n2)sc2cc(C(=O)NCCCc4ccccc4)ccc23)cc1 |  | 19.4
CN(N=O)c1ccc(C=C2c3ccccc3-c3ccccc32)cc1 |  | 15.6
COc1ccc(CNC(=O)CCc2c(C)nn(-c3ccc(N4CCCC4)nn3)c2C)cc1 |  | -14
COc1ccccc1CNC(=O)c1ccccc1NC(=O)c1nsc2ccccc12 |  | -0.608
O=C(NCCCN1CCOCC1)c1cc(-c2ccccc2F)no1 |  | -4.7
Cc1nnc(N2CCCC(C(=O)NCCN(C)C)C2)c2nn(-c3ccccc3)c(C)c12 (stereo not drawn) |  | -6.54
O=C1/C(=C\c2ccc([N+](=O)[O-])cc2)CS(=O)(=O)C/C1=C/c1ccc([N+](=O)[O-])cc1 | 6.31 µM (active) | 
COc1cc(NC(=O)c2cc(C3CC3)nc3c2c(C)nn3-c2ccccc2)cc(OC)c1 |  | 6.51
NC(=O)C1CCN(C(=O)c2cccc(NC(=O)c3nsc4ccccc34)c2)CC1 |  | -22.1
CCCCOc1ccc(C(=O)N2CC(=O)Nc3ccc(Br)cc3C2c2ccc(F)cc2)cc1 (stereo not drawn) |  | -36
O=C(Nc1ccc([N+](=O)[O-])cc1)c1cnn2c1NC(=C1CC1)C=C2C(F)F |  | 5.24
COc1ccccc1CSc1ncc(-c2ccc([N+](=O)[O-])cc2)[nH]1 | 12.6 µM (active) | 
CC(C)Cn1c(N)c(C(=O)NCc2cccs2)c2nc3ccccc3nc21 | 15.8 µM (active) | 
Cn1c(C(=O)Nc2cccc(C(F)(F)F)c2)cc2c(=O)n3ccccc3nc21 |  | -8
Cc1cc(C)nc(SC(C)C(=O)N/N=C/c2cccs2)n1 (stereo not drawn) |  | 4.28
COc1ccccc1NC(=O)/C=C/C(N)=O | 12.6 µM (active) | 
Cc1ccc(NC(=O)NNC(=O)c2sccc2-n2cccc2)cc1 |  | 19.4
CCc1cnc2c(c1SCC(=O)N1CCC(C)CC1)c(=O)n(C)c(=O)n2C |  | 0.0678
CC1(C)CC(N2CCN(C(c3ccccc3)c3ccccc3)CC2)=CC(=[N+]2CCCCC2)C1 | 6.31 µM (active) | 
CCCn1ccc2c(OCC(=O)NCc3ccc(F)cc3)cccc2c1=O |  | -35.8
CC(NC(=O)CCC(=O)N1CCN(S(=O)(=O)c2ccc(Cl)cc2)CC1)c1ccccc1 (stereo not drawn) |  | -13.8
